The values below come from ChEMBL document CHEMBL3433997, “St. Jude Leishmania screening dataset” (2016).

The structures appear in SMILES notation.

The target in the assay is Glucose transporter (Leishmania mexicana) (UniProt O61059). The assay is described as follows: ST_JUDE_LEISH: Cytotoxicity at 2uM final concentration against transgenic Leishmania Mexicana promastigotes LmGT2 that are glucose transport deficient and complemented with the L. Mexicana glucose transporter 2. Activity is measured by DNA content using SYBR green in vitro. Format: functional.
In the case of `CCCCCCCN1CC[C@@H](CCCc2ccnc3ccc(OCCN4CCNCC4)cc23)[C@@H](CC)C1`, the inhibition came out at 0.64%.

On to `CCOc1ccc2c(N/N=C/c3cccc([N+](=O)[O-])c3)cc(C)nc2c1`, for which the inhibition is 4.14%.

On to `O=C(c1cc(-c2ccco2)n[nH]1)N1CCN(S(=O)(=O)c2ccc(Br)cc2)CC1`, for which the inhibition was 7.48%.

On to `Cc1cc(=NN=Cc2ccccc2F)c2cc(C(F)(F)F)ccc2[nH]1`, for which the inhibition is 0.5%.

As to `COc1ccc2ncc(F)c(CCN3CC[C@H](NC(=O)c4ccc5c(n4)NC(=O)CS5)[C@H](O)C3)c2n1`, the inhibition is 1.48%.

For the compound `Oc1cc2ccccc2cc1CNC1CCCCC1`, the inhibition stood at 1.5%.

For `Cc1cccc(CN2CCC(Oc3ccc(NC(=O)c4cccs4)cc3Cl)CC2)n1`, the inhibition was found to be 2.69%.

Turning to `Nc1ccc2nc(C=Cc3ccc(Cl)cc3)[nH]c2c1`, the inhibition amounted to 5.14%.

Take `Cc1ccc(NS(=O)(=O)c2cccs2)cc1-c1cccc(C(=O)Nc2ccc(F)cc2)c1`: the inhibition is 1.16%.

For `CC(Oc1ccc(NC(=O)c2cccs2)cc1)C(=O)c1ccc(Cl)cc1` (stereo not given), the inhibition was 7.25%.

As for `O=C(Nc1cccc(-c2nn3ccccc3c2-c2ccnc(Nc3cccc(F)c3)n2)c1)c1c(F)ccc(F)c1Cl`, the inhibition was found to be 6.24%.

For `NCc1cccc(-c2ccccc2CNC2CCN(Cc3ccccc3)CC2)c1`, the inhibition is 6.92%.

On to `CC(C)c1cc(Oc2c(I)cc(CCCc3ncc[nH]3)cc2I)ccc1O`, for which the inhibition worked out at 6.8%.

In the case of `CC(=O)Nc1ccc(CN2CCc3ccc(NS(=O)(=O)c4ccc(-c5cccc(C(F)(F)F)c5)cc4)cc3CC2)s1`, the inhibition amounted to 3.46%.

Regarding `COc1cc2nc(N3CCC(CNC(=O)c4cccc5cc[nH]c45)CC3)nc(N)c2cc1OC`, the inhibition was determined as 5.67%.

Regarding `CCCCCCNC(=O)C(N)CCCC(N)C(=O)NCCCCCC` (stereo not given), the inhibition came out at 5.23%.

`CN(C)Cc1ccc2cc(NC(=O)c3ccc(-c4ccc(Cl)cc4)cc3)ccc2c1`: the inhibition was 2.55%.

For the compound `CN1CCCN(Cc2cccc(-c3ccc(NC(=O)c4cccc(Cl)c4)cc3)c2)CC1`, the inhibition was 69.1%.

On to `CC(C)C(=O)NC(c1cccs1)c1cc(Cl)c2cccnc2c1O` (stereo not given), for which the inhibition was -0.45%.

Consider `COc1c(F)ccc2ncc(Cl)c(CCN3CCC(NCc4ccc5c(n4)NC(=O)CS5)CC3)c12`, for which the inhibition was -2.91%.

Consider `Cc1cc(NCCC(=O)NCc2cccc(F)c2)nc(NCCc2ccc(F)cc2)n1`, for which the inhibition stood at 3.7%.

On to `O=C(Nc1ccc([N+](=O)[O-])cc1)c1nn(-c2ccccc2)cc1/N=C/c1cccc(O)c1`, for which the inhibition was -1.45%.

For `Cc1ccc(C(=O)Nc2ccc(Cl)c(N3CCN(CCc4ccccc4)CC3)c2)cc1`, the inhibition is 6.51%.

Turning to `CCCc1cc(Cc2cnc(N)nc2N)cc(CCC)c1OCCCCCC(=O)OCC`, the inhibition amounted to 2.52%.

Take `CCn1c(SCC(=O)Nc2cc(C(F)(F)F)ccc2Cl)nc2ccccc2c1=O`: the inhibition was 4.32%.

Take `N#Cc1ccc(-c2ccc3nc(N4CCCN(C5CCC5)CC4)ccc3c2)cc1`: the inhibition is 6.34%.

For the compound `O=C(Nc1ccc(C(=O)Oc2ccc(-c3ccccc3)cc2)cc1)N[C@@H](Cc1ccc(O)cc1)C(=O)NC1CCN(Cc2ccc(O)cc2)C1` (stereo not given in full), the inhibition is 4.33%.

For the compound `CC(=O)Nc1cccc(C(=O)Nc2nc3ccc(-c4cc(=O)[nH]c(Nc5ccccc5Cl)n4)cc3[nH]2)c1`, the inhibition was determined as 5.36%.

Consider `CC1(C)N=C(N)N=C(N)N1c1cccc(I)c1`, for which the inhibition turned out to be 0.13%.

Consider `CN1CCN(c2ccnc3cc4ccccc4cc23)CC1`, for which the inhibition is -0.9%.

Regarding `O=C(Nc1ccccc1)N(Cc1ccc(-c2ccc(CNCc3ccc4c(c3)OCO4)cc2)cc1)C1CCN(Cc2ccccc2)CC1`, the inhibition is -6.42%.

Consider `CN(Cc1cccc(F)c1)C1CCN(c2cc(NC(=O)c3ccc(F)cc3)ccn2)C1` (stereo not given), for which the inhibition came out at 1.63%.

Take `COc1cc(C)ccc1N1CCN(CCCCNC(=O)c2ccc(NC(=O)c3ccc(Cl)cc3)cc2)CC1`: the inhibition worked out at 6.92%.

Regarding `NOCCCOc1ccc(Cl)cc1`, the inhibition came to 3.9%.

As for `COc1ccc(CC(Cc2ccc(OC)cc2)NCC(O)c2cccc(Cl)c2)cc1` (stereo not given), the inhibition amounted to 1.6%.

In the case of `O=C1C(=Cc2cc(Cc3ccccc3)ccc2O)SC(=S)N1Cc1ccccc1`, the inhibition is 8.43%.

Regarding `COc1ccc(CNC2Cc3ccccc3C2)cc1-c1cccc(S(=O)(=O)NCCN2CCCC2)c1`, the inhibition was found to be 3.08%.

Take `COc1ccc2nccc([C@@H](O)CN3CCC(NCc4cc5cc(OC(F)(F)F)ccc5[nH]4)CC3)c2c1`: the inhibition was found to be 3.79%.

As to `O=c1cc(N2CCCNCC2)c(Cl)nn1Cc1ccc(NS(=O)(=O)c2ccc(Oc3ccccc3)cc2)cc1`, the inhibition came to 8.55%.

For `CCCCOc1cc2ncc(C(=O)OCC)c(O)c2cc1OCCCC`, the inhibition was -3.15%.

The inhibition is the drop in the measured response relative to a control, in per cent.
